Compounds with a hit are over-represented: about 6% of the library has one in this group of screens.
D1 potentiator – human D1 dopamine receptor positive modulation; P21728; HEK293 TREx D1 cells, calcium flux, dopamine EC20 potentiation; potentiation, % at 10 µM; 360,000 compounds, 0.036% hits; in the data active means potentiation above about 30%; further: 0% is about no effect
Target sequence (P21728 whole entry, looked up): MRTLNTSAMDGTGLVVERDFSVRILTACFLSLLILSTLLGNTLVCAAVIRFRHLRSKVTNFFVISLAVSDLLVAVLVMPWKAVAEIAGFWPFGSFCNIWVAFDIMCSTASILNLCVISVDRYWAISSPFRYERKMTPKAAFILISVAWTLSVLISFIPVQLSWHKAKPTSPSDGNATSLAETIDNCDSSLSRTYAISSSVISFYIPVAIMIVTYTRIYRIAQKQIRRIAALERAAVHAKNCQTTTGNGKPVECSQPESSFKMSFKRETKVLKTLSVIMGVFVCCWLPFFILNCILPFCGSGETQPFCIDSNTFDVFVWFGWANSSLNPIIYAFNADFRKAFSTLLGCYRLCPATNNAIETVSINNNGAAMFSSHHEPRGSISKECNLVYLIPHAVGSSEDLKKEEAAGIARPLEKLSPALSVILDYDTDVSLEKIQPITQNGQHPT
D3 antag – blocks the human D3 dopamine receptor | D3R cells, DiscoveRx beta-arrestin luminescence, antagonist mode; hits give low values | max response, negative = inhibition, % | 360,000 compounds, 2.5% hits | AID 652054; in the data active means max response below about -50%; inconclusive means no clear call, values can overlap the other calls; further: on the % scale 0 is the no-effect control and ±100 the full control effect
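Cells expressing the human receptor were seeded at 1500 cells/well, incubated overnight at 37 degrees C in 5% CO2, then exposed to library compounds with dopamine controls for 90 minutes at 37 degrees C before luminescent detection.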
DRD3 agonist – activates the human D3 dopamine receptor | D3R DiscoveRx beta-arrestin cells, luminescence, 90 min | max activation, % | 410,000 compounds, 0.58% hits | AID 652048; in the data active means max activation above about 30%; further: 0% is about no effect
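Agonist-mode cell screen: cells plated at 1500/well and incubated overnight at 37 °C, then exposed to library compounds for 90 min at 37 °C. Detection reagent was added for 30–60 min at room temperature, and luminescence was read.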
D1 antag – antagonists of human D1 dopamine receptor; P21728; HEK293 TREx D1 cells, calcium flux, dopamine EC80; hits give low values; activity change, negative = inhibition, % at 10 µM; 360,000 compounds, 3.2% hits; AID 504652; in the data active means activity change below about -30%; further: on the % scale 0 is the no-effect control and ±100 the full control effect
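After overnight tetracycline induction at 30 C, force-coupled D1 HEK293 cells took up a no-wash calcium dye at room temperature. Compounds were added and monitored 180 s, and the response to EC80 dopamine was then recorded.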
D1 agonist – activates the human D1 dopamine receptor. P21728. HEK293 T-REx D1 cells, calcium flux, agonist mode. activation, % at 2 µM. 360,000 compounds, 1% hits. AID 504660; in the data active means activation above about 30%; further: 0% is about no effect
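Tetracycline-induced HEK293 TREx D1 cells, force-coupled to calcium signalling, were dye-loaded with a no-wash calcium kit. Compound was pin-added after a 10 s baseline. Fluorescence was read kinetically at 1 cycle/s for 180 s, with calcium rises flagged as agonism.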
Starred values were filed as active, the others as inactive; ? = inconclusive; . = no result given.

SMILES	D1 potentiator	D3 antag	DRD3 agonist	D1 antag	D1 agonist
CN(CC(=O)N1CCN(Cc2ccccc2)CC1)S(=O)(=O)c1ccc(F)cc1	-1	-59*	-9	8	5
C=CCN(C(=O)CCS(=O)(=O)c1cccc2nsnc12)c1ccccc1	3	-9	7	2	0
COc1cccc(C(=O)N2CCN(Cc3ccc4c(c3)OCO4)CC2)c1OC	-3	-67*	-3	-22	0
Cc1ccc(C)n1-c1nnc(N2CCCC(C(=O)NCc3ccc(F)cc3)C2)s1 (centres undefined)	2	.	-12	16	1
Nc1c(S(=O)(=O)c2ccccc2)nnn1-c1ccccc1	1	2	5	7	0
COc1ccc(CCC(=O)NNC(=O)Cn2nc(C)cc2C)cc1	-11	10	9	-58*	4
O=C(Nc1ccccc1C(=O)N1CCCCC1)c1nsc2ccccc12	-2	.	-11	4	1
CC(C)(C)c1cc(C(F)(F)F)nc(SCCCNC(=O)c2ccco2)n1	-3	2	5	-38*	19
CCCN1C(=O)S/C(=C\c2ccc(N3CCOCC3)cc2C)C1=O	-6	.	.	-3	5
CCC(=O)Nc1ccc(C(=O)Cn2ncc(Cl)c(Cl)c2=O)cc1	0	?	-9	-1	-2
CC1CCCN(CCCNC(=O)c2ccc3c(c2)N(Cc2ccc(F)cc2)C(=O)c2ccccc2S3=O)C1 (centres undefined)	1	-82*	-20	4	39*
CC(C)c1ccc(NC(=O)C2(C)Cc3c(-c4ccc(C(N)=O)cc4)ccnc3O2)cc1 (centres undefined)	.	-54*	-18	.	.
CC(C)(C)c1cccc(Cn2nnc3ccccc32)c1O	-10	-21	-2	-43*	29
Cc1ccc(CN2C(=O)C(Cc3ccccc3)Nc3ncnc(N4CCOCC4)c32)cc1 (centres undefined)	.	-58*	-9	.	.
O=C(CNC(=O)c1ccccc1)NCCc1ccc(O)c(O)c1	-5	.	.	-39*	4
Cc1oc(-c2ccc(Cl)cc2)nc1CN1CCC(C(=O)NCCCN2CCCC(C)C2)CC1 (centres undefined)	-5	-15	-7	-30*	4
CCC(Sc1nc(C)cc(C)n1)C(=O)O (centres undefined)	-3	10	7	-5	1
CCN1CCN(c2nc(Nc3ccc(C)c(C)c3)nc(N)c2[N+](=O)[O-])CC1	-2	-83*	-39	-3	16
COc1cc(/C=C(\C#N)c2nc3ccccc3c(=O)[nH]2)cc(OC)c1OC	-3	.	1	4	3
COc1ccc(NC(=O)c2cc3nc(-c4ccc(Cl)c(Cl)c4)cc(C(F)(F)F)n3n2)c(OC)c1	0	.	3	-66*	-2
COc1ccc(Nc2nc(Cl)nc(Nc3ccc(OC)cc3)n2)cc1	1	0	8	-8	2
Cc1cc(C)c(NC(=O)Cn2nnc(-c3nc(-c4ccccc4)no3)c2N)c(C)c1	0	.	-13	-5	0
COc1ccc(OC)c(NC(=O)c2nc(S(=O)(=O)Cc3ccc(F)cc3)ncc2Cl)c1	1	.	-24	-35*	4
Cc1oc(-c2ccc(Cl)cc2)nc1CN1CCC(C(=O)NCCCN2CCCC2=O)CC1	-5	0	4	3	2
COC(=O)c1oc2ccccc2c1NC(=O)c1ccccc1O	-6	-8	2	-43*	14
SMILES	D1 potentiator	D3 antag	DRD3 agonist	D1 antag	D1 agonist
Cc1ccc(C)c(OCC(=O)Nc2ccc3c(c2)OCO3)c1	-6	13	1	1	7
O=C(CCCn1c(=O)c2cccn2c2ccccc21)Nc1cccc(Cl)c1	0	.	-13	-32*	0
CCC(=O)NC1=C(Cl)C(=O)C(NC(=O)CC)=C(Cl)C1=O	1	-62*	0	11	3
O=C(CSc1ncnc2ccccc12)N1CCCC1	-4	-19	0	-74*	0
O=C1/C(=C/c2cccc([N+](=O)[O-])c2)Oc2cc(O)ccc21	-1	1	-1	-30	20
OCC1(CCCc2ccccc2)CCN(Cc2cc(F)ccc2F)CC1	-3	3	-1	-7	7
Cc1ccc2nc3n(c(=O)c2c1)-c1cc(Cl)ccc1C(=O)NC3Cc1ccccc1 (centres undefined)	0	.	.	-38*	2
COc1ccccc1NC(=O)c1sc2nc(-c3cc4cc(Cl)ccc4oc3=O)[nH]c(=O)c2c1C	-4	.	0	-26	12
CN(CC(=O)NCc1ccccc1)CC(=O)Nc1ccc(Cl)c(C(F)(F)F)c1	.	6	6	13	64*
